Records with an inconclusive call do not appear. The source made the active and inactive calls. Calls come from the whole dose curve.
Experiments:
[1] = Primary qHTS for inhibitors of SARS-S pseudo-typed particle cell entry (AID 1479145); note: nearly all actives have a fitted effect of over 45% in size
[2] = Primary qHTS for Huh7 cytotoxicity: counterscreen for inhibitors of MERS-S pseudotyped particle cell entry (AID 1479147)
[3] = Primary qHTS for inhibitors of MERS-S pseudo-typed particle cell entry (AID 1479149); note: nearly all actives have a fitted effect of over 60% in size
[4] = Primary qHTS for Vero E6 cytotoxicity: counterscreen for inhibitors of SARS-S pseudo-typed particle cell entry (AID 1479150)
[5] = Cytotoxicity counterscreen for inhibitors of SARS-CoV-2 cell entry (AID 1645845); note: nearly all actives have a fitted effect of over 50% in size
In short: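 Counterscreen run in the same HEK293-ACE2 line as the pseudotyped-particle entry assay, without particles. Viability after 48 h at 37 C was read as ATP luminescence, scaled between cell-containing and cell-free wells.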

Measured: Potency

O=C(O)CCCc1ccccc1
inactive: all assays above

CCN(CC)CCNC(=O)c1cc(Cl)c(N)cc1OC
inactive: all assays above

Cc1cc(C)cc(OCC2CNC(=O)O2)c1 (stereo not given)
inactive: all assays above

COc1cc(C(=O)NCc2ccc(OCCN(C)C)cc2)cc(OC)c1OC
inactive: all assays above

CC1=C(C(=O)O)N2C(=O)[C@@H](NC(=O)[C@H](N)c3ccccc3)[C@H]2SC1
inactive: all assays above

CC[N+](C)(C)c1cccc(O)c1
inactive: all assays above

COc1cc2nc(N3CCN(C(=O)C4CCCO4)CC3)nc(N)c2cc1OC (stereo not given)
inactive: all assays above

C[C@@H](c1ncncc1F)C(O)(Cn1cncn1)c1ccc(F)cc1F (stereo not given in full)
inactive: all assays above

Cc1ccc(S(=O)(=O)NC(=O)NN2CC3CCCC3C2)cc1 (stereo not given)
inactive: all assays above

N=c1nc(N2CCCCC2)cc(N)n1O
inactive: all assays above

CC(C)(C)NC(=O)[C@H]1CC[C@H]2[C@@H]3CC[C@H]4NC(=O)C=C[C@]4(C)[C@H]3CC[C@]12C
inactive: all assays above

CCn1cc(C(=O)O)c(=O)c2cc(F)c(N3CCNCC3)cc21
inactive: all assays above

CCN(C)C(=O)Oc1cccc([C@H](C)N(C)C)c1
inactive: all assays above

CC(C)NCC(O)COc1ccc(CCOCC2CC2)cc1 (stereo not given)
inactive: all assays above

CCCN(CCC)S(=O)(=O)c1ccc(C(=O)O)cc1
inactive: all assays above

COC(=O)[C@@H]1CC2=CC(=O)CC[C@]2(C)[C@@]23O[C@@H]2C[C@@]2(C)[C@@H](CC[C@@]24CCC(=O)O4)[C@H]13
inactive: all assays above

Cc1ccccc1N1C(=O)c2cc(S(N)(=O)=O)c(Cl)cc2NC1C (stereo not given)
inactive: all assays above

CCCCN1C[C@H](O)[C@@H](O)[C@H](O)[C@H]1CO
inactive: all assays above

Cc1cccc(Nc2ccncc2S(=O)(=O)NC(=O)NC(C)C)c1
inactive: all assays above

CCCc1nc2c(C)cc(-c3nc4ccccc4n3C)cc2n1Cc1ccc(-c2ccccc2C(=O)O)cc1
inactive: all assays above

CC(C)(O)c1ccccc1CC[C@@H](SCC1(CC(=O)O)CC1)c1cccc(/C=C/c2ccc3ccc(Cl)cc3n2)c1
inactive: all assays above

CCOC(=O)C1=C(C)NC(C)=C(C(=O)OC)C1c1cccc(Cl)c1Cl (stereo not given)
inactive: all assays above

C[n+]1ccccc1/C=N/O
inactive: all assays above

CCN1CCN(C(=O)N[C@@H](C(=O)N[C@@H]2C(=O)N3C(C(=O)O)=C(CSc4nnnn4C)CS[C@H]23)c2ccc(O)cc2)C(=O)C1=O
inactive: all assays above

Nc1nc(F)nc2c1ncn2[C@@H]1O[C@H](CO)[C@@H](O)[C@@H]1O
inactive: all assays above

O=C1NC(c2ccccc2)(c2ccccc2)C(=O)N1COP(=O)(O)O
inactive: all assays above

CN(C)c1nc(N(C)C)nc(N(C)C)n1
inactive: all assays above

CCC1(c2ccccc2)C(=O)NCNC1=O
inactive: all assays above

CCOC(=O)Nc1ccc2c(c1)N(C(=O)CCN1CCOCC1)c1ccccc1S2
inactive: all assays above

CN(C)c1cc(NC(=O)CNC(C)(C)C)c(O)c2c1C[C@@H]1C[C@H]3[C@H](N(C)C)C(=O)C(C(N)=O)=C(O)[C@@]3(O)C(=O)C1=C2O
inactive: all assays above

C[N+]1(C)CCC(OC(=O)C(O)(c2ccccc2)C2CCCC2)C1 (stereo not given)
inactive: all assays above

CCCN(CCC)CCc1cccc2c1CC(=O)N2
inactive: all assays above

NCCCC(O)(P(=O)(O)O)P(=O)(O)O
inactive: all assays above

CC(=O)OCC(CCn1cnc2cnc(N)nc21)COC(C)=O
inactive: all assays above
